Results published in PubChem BioAssay (NCATS).
Results filed as inconclusive are left out. Active and inactive are the calls of the source. Calls come from the whole dose curve; as a rule, active = well fitted inhibition curve with a large enough effect; inconclusive = small, poorly fitted or top-dose-only effect; inactive = no such curve, though single readings can be large or run the other way.

biological target: Rap guanine nucleotide exchange factor 3 (Homo sapiens) (UniProt O95398); assay: Confirmatory qHTS for antagonist of cAMP-regulated guanine nucleotide exchange factor 3 (EPAC1) (AID 1645880); settings: EPAC1 Rap1B-BODIPY-GDP exchange, fluorescence; series mostly up to 115 µM; activity, negative = inhibition: at the top concentration; note: nearly all actives have a fitted effect of over 55% in size;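 for activity, negative = inhibition: plate controls were DMSO only for no effect and full effect of the ATA control for full effect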
Sequence (O95398 whole entry, looked up): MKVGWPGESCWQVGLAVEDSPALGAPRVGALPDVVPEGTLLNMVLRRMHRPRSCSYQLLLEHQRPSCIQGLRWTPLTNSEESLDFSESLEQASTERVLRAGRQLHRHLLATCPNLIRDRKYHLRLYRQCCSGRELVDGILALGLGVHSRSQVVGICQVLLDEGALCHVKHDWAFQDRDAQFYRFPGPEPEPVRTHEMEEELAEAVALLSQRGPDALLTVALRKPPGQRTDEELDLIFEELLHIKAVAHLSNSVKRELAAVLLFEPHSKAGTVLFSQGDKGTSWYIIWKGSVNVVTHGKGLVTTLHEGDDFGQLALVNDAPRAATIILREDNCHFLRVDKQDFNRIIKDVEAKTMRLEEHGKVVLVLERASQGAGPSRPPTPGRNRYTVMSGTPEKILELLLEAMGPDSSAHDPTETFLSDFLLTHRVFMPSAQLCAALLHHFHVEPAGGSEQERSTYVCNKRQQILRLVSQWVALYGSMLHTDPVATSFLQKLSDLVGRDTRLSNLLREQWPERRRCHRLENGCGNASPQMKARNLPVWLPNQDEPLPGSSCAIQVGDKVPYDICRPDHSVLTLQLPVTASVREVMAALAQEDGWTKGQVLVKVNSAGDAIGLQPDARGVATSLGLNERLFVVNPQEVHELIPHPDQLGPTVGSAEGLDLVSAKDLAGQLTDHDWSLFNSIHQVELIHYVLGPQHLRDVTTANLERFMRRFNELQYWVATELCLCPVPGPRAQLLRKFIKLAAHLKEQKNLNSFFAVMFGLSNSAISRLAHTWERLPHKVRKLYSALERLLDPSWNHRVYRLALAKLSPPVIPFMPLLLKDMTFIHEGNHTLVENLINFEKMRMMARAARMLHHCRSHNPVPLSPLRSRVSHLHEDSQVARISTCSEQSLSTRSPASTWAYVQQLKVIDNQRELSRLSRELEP
How it was run: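 Released BODIPY-GDP fluoresces less than Rap1-bound BODIPY-GDP; the signal is followed at 480/540 nm at 5-min intervals over 30 min, after 5 min at room temperature. Reactions contain 100 nM EPAC1, 250 nM RAP1B-BODIPY-GDP and 50 uM GDP; results are normalized to ATA and DMSO.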
Potency is the fitted concentration of half-maximal effect.

Potency, active:
CCN1/C(=C/c2ccc3cc(C)ccc3[n+]2CC)Sc2ccccc21 75.7 µM
O=C(/C=C/c1ccc([N+](=O)[O-])cc1)Nc1cccc(C(=O)Nc2ccccc2C(=O)O)c1 22.4 µM
C=CCOc1ccc(C(c2c(C(=O)O)[nH]c3ccccc23)c2c(C(=O)O)[nH]c3ccccc23)cc1 33.8 µM
N#Cc1c(-c2ccccc2)nc(SCc2cccc(Cl)c2)[nH]c1=O 67.5 µM
Cc1nn(CCc2nn[nH]n2)c2nc(-c3ccc(C4CCCCC4)cc3)cc(C(F)(F)F)c12 21.3 µM
Cc1ccc(-c2nc3ccc(Br)cn3c2Cc2ccccc2C(F)(F)F)cc1 84.9 µM
COc1cc(/C=C2\SC(=O)N(CC(=O)Nc3cccc(C)c3)C2=O)cc([N+](=O)[O-])c1O 19 µM
NC(=O)c1sc(=S)n2c1[nH]c(=O)c1sccc12 16.9 µM
NS(=O)(=O)c1ccc(-c2cccc(/C=C3\SC(=O)NC3=O)c2)cc1 33.8 µM
O=c1cc(-c2ccccc2)nc2c(-c3ccccc3)c(C(F)(F)F)[nH]n12 42.6 µM

activity, negative = inhibition, inactive:
COc1ccc(N2CCN(C(=O)CSc3ncn[nH]3)CC2)cc1 -16.2%
CN(C)C(=S)Oc1ccccc1-c1ccccc1OC(=S)N(C)C -18.3%
Clc1ccc(-c2cc3ccccc3nc2N2CCOCC2)cc1 -18.4%
Cc1ccsc1C(=O)OCC(=O)NCCNC(=O)COC(=O)c1sccc1C -7.87%
CCCCn1c(N)c(N(CC(C)C)C(=O)C2CCN(C(=O)c3ccc(Cl)cc3)CC2)c(=O)[nH]c1=O -4.78%
CCC(=O)Nc1ccc(C(=O)NNC(=O)c2ccc([N+](=O)[O-])cc2)cc1 -8.63%
O=C(c1ccc(Br)cc1)N(Cc1cccs1)c1ccc(F)cc1 -25.4%
COc1ccccc1OCC(=O)Nc1cccc(S(=O)(=O)NC2=NCCCCC2)c1 -16%
CCN1C(=O)/C(=C/C=C2/SCCN2C)SC1=S -6.04%
Cc1nc(N)sc1C(=O)N1N=N1 -28.6%
CCCCN1C(=O)/C(=C/C=C2\Oc3ccccc3N2CC)SC1=S -2.67%
CCN1C/C(=C/c2ccc(N3CCOCC3)cc2)C(=O)/C(=C/c2ccc(N3CCOCC3)cc2)C1 73.7%
CCN(CC)c1nc(SCC(=O)O)nc(N(CC)CC)n1 -19.1%
CCOc1ccc(-n2c(SCC(=O)Nc3ccccc3OC)nc3c(oc4ccccc43)c2=O)cc1 -52.8%
CN(C)CCCN(C(=O)COc1ccc(Cl)cc1)c1nc2cc3c(cc2s1)OCCO3 -26.1%
O=C1c2cccc3cccc(c23)N1Cc1ccc(F)cc1 -17.8%
CC(Sc1ccccc1)C(=O)NNC(=O)c1csc(N2CCOCC2)n1 (centres undefined) -14%
CCOC(=O)c1ccc(N2C(=O)c3[nH]nc(-c4ccc(OCC)cc4)c3C2c2cccs2)cc1 (centres undefined) -17.5%
COc1ccc(CNC(=O)c2cc(=O)c3cc(C)ccc3o2)cc1 -27%
O=C(COc1ccccc1Cl)Nc1cccc(S(=O)(=O)NC2=NCCCCC2)c1 -12.5%
Cc1ccc2nc(-c3ccc(NC(=O)c4ccco4)cc3)[nH]c2c1 -13.9%
COc1ccc(NC(=O)Cn2cnc3sc(C)c(S(=O)(=O)N4CCOCC4)c3c2=O)c(OC)c1 -11.1%
COc1ccc(NC(=O)CS(=O)(=O)Cc2ccccc2)c([N+](=O)[O-])c1 -14.6%
COC(=O)C1(Cc2ccccc2)NC(c2ccc(F)cc2)C2C(=O)N(C)C(=O)C21 (centres undefined) -13.2%
CCOC(=O)c1cc2n(c1N)-c1ccccc1C2=O 17.6%
CC(=O)NC(CCS(C)(=O)=O)C(=O)Nc1cc(C)on1 (centres undefined) -22.7%
CCCOc1c(OC)cccc1C1CC(=O)Nc2cc(OC)c(OC)c(OC)c21 (centres undefined) -22.4%
CCCc1cc2c(cc1N(C)S(=O)(=O)c1ccccc1)OCO2 -16%
Cc1ccc2[nH]cc(C(c3ccccc3)c3cccs3)c2c1 (centres undefined) -33.3%
